Rows were chosen to be rich in hits. Some 9.2% of all compounds tested hit in one or more screens of this group.
Rab9 prom act = activators of Rab9 promoter; Potency, µM (doses to about 9.22 µM), without a hit: top-dose activation, negative = inhibition, actives largely listed as activators; 320,000 compounds, 2.8% hits; AID 485297; Huh7 Rab9 promoter-luciferase reporter, luminescence, 24 h; note: % of control where 0% means no effect; nearly all actives have a fitted effect of over 60% in size
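Huh7 reporter line, Rab9 promoter upstream of luciferase. Compound exposure 24 h at 37 °C in reduced-serum medium with 10% FBS. Read-out: luminescence.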
SMN2 splice up = increases expression of the SMN2 splice variant | HEK293 SMN2-luciferase splicing reporter, luminescence, 30-36 h | Potency, µM (doses to about 46.1 µM), for the others: top-dose activity change, positive = activation, hits mostly activators | 210,000 compounds, 2.8% hits | AID 1458; note: % of control where 0% means no effect; nearly all actives have a fitted effect of over 55% in size
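qHTS luciferase splicing reporter: luminescence rises when SMN2 exon 7 is included in transfected HEK293 cells. Compound exposure lasted 30-36 h at 37C, with 4.5 mM final sodium butyrate as control, followed by a ONE-Glo read.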
ELG1 DNA repair = inhibitors of ELG1-dependent DNA repair in HEK293T cells; HEK293T ELG1-luciferase reporter, luminescence, 16 h; DNA damage induced by 5-fluorouridine; AID 504467; Potency, µM (highest dose often 46.1 µM), for the others: at the highest dose activity change, negative = inhibition, hits mostly inhibitors; 330,000 compounds, 2.3% hits; note: % is set by controls: 0 for no effect and ±100 for the full control effect; nearly all actives have a fitted effect of over 55% in size
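5-Fluorouridine DNA damage + compound/DMSO, 2,000 cells/well, 16 h, 37 °C/5% CO2. ONE-Glo, 30 min RT, luminescence. Readout = decrease in reporter signal.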
FLuc counter = counter-screen for miR-21 project: firefly luciferase inhibitors or activators | P08659 | 360,000 compounds, 6.9% hits | purified FLuc, Km substrates, luminescence inhibition | AID 588342 | Potency, µM (doses to about 57.5 µM), for inactives: at the top dose activity change, negative = inhibition, most hits filed as inhibitors;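 note: plate controls were vehicle for no effect and reference inhibitor for full effect; nearly all actives have a fitted effect of over 55% in size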
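Biochemical qHTS of compounds, final roughly 60 µM downward over six points, against 10 nM purified firefly luciferase using Km concentrations of substrates (10 uM D-luciferin, 10 uM ATP) in Tris acetate pH 7.5 buffer; luminescence output.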
NPC1 promoter act = NPC1 promoter activation | AID 485313 | Potency, µM (top dose mostly 9.22 µM), for the others: top-dose activation, hits mostly activators | Huh7 NPC1 promoter luciferase reporter, 24 h | 320,000 compounds, 2.4% hits; note: % of control where 0% means no effect; nearly all actives have a fitted effect of over 60% in size
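Huh7 cells stably carrying NPC1 promoter–luciferase, plated in Opti-MEM with 10% FBS for 2 h, were exposed to compound in DMSO for 24 h at 37 °C; luciferase reagent was added for 10 min and luminescence read.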
ELG1 genotoxic = induces genotoxicity in HEK293T cells with luciferase-tagged ELG1; HEK293T ELG1-luciferase reporter, luminescence, 16 h; Potency, µM (highest dose often 46 µM), without a hit: top-dose activity change, positive = activation, hits mostly activators; 330,000 compounds, 1.3% hits; AID 504466; note: % of control where 0% means no effect; nearly all actives have a fitted effect of over 60% in size
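Luminescence read-out: rising ELG1-luciferase signal, reflecting elevated ELG1 protein under genetic stress, flags genotoxic compounds. Cells were treated for 16 hr at 37 °C before ONE-Glo detection.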
ELG1 FLuc counter = luciferase inhibition in cell-free luciferin readout for ELG1 hits; shares compounds with ELG1 DNA repair; 350 compounds, 3% hits; cell-free firefly luciferase luminescence counter-screen, ViewLux; Potency, µM (top dose mostly 46.1 µM), without a hit: at the top dose activity change, negative = inhibition, actives largely listed as inhibitors; note: % is set by controls: 0 for no effect and ±100 for the full control effect
ELG1 Luc conf = confirmation of human ELG1-dependent DNA repair inhibitors | 670 compounds, 68% hits | Potency, µM (doses to about 46.1 µM), without a hit: top-dose activity change, negative = inhibition, most hits filed as inhibitors | HEK293T ELG1-luciferase levels, luminescence; cells co-treated with 5-fluorouridine | shares compounds with ELG1 DNA repair | AID 624248; note: % is set by controls: 0 for no effect and ±100 for the full control effect; nearly all actives have a fitted effect of over 55% in size
ELG1-Luc MMS = inhibits ELG1-dependent repair under MMS stimulation in HEK293T cells; shares compounds with ELG1 DNA repair; HEK293T luciferase-tagged ELG1 level, MMS stimulated; Potency, µM (titrated, usually from 46.1 µM), for inactives: at the top dose activity change, negative = inhibition, actives largely listed as inhibitors; 670 compounds, 53% hits; note: % is set by controls: 0 for no effect and ±100 for the full control effect; nearly all actives have a fitted effect of over 60% in size
ELG1 5FU viab = confirmation of ELG1 repair inhibitors: viability with 5FU; shares compounds with ELG1 DNA repair; cell viability with 5-FU, ELG1-dependent repair; Potency, µM (top dose mostly 46.1 µM), for inactives: at the highest dose activity change, negative = viability loss, usual class: cytotoxic; 670 tested, under 10 active;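 note: ELG1-luc HEK293T cells cotreated with 5-fluorouridine at 10 µM final; viability measured 16 h after compound addition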
ELG1 MMS cell = confirmation of ELG1 repair inhibitors: viability with MMS; shares compounds with ELG1 DNA repair; Cell viability with MMS, ELG1-dependent DNA repair; Potency, µM (titrated, usually from 46.1 µM), for the others: top-dose activity change, negative = viability loss, actives largely listed as cytotoxic; 670 compounds, 33% hits;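 note: ELG1-luc HEK293T cells co-treated with 10 µM MMS; viability read 16 h after compound addition; % is set by controls: 0 for no effect and ±100 for the full control effect; nearly all actives have a fitted effect of over 60% in size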
Cell viab unstim = counter-screen for ELG1 repair inhibitors: unstimulated cell viability | shares compounds with ELG1 DNA repair | cell viability counter-screen, unstimulated, luminescence | Potency, µM (highest dose often 45.9 µM), for inactives: top-dose activity change, negative = loss of viability, actives largely listed as cytotoxic | 900 compounds, 8% hits;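 note: compound exposure lasted 16 hours before reading; % is set by controls: 0 for no effect and ±100 for the full control effect; nearly all actives have a fitted effect of over 55% in size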
FLuc biochem = firefly luciferase inhibition counter-screen; 350 compounds, 10% hits; purified firefly luciferase, luminescence counter-screen; shares compounds with ELG1 DNA repair; Potency, µM (series often up to 57.5 µM), without a hit: top-dose activity, negative = inhibition, hits mostly inhibitors; note: % is set by controls: 0 for no effect and ±100 for the full control effect
Numbers without * were called inactive; ? = inconclusive; . = no result shown; [ ] = remark or other dose. Calls come from the whole dose curve; as a rule, active = well fitted curve in the direction sought with a large enough effect; inconclusive = small, poorly fitted or top-dose-only effect, or another doubt; inactive = no such curve, though single readings can be large; an effect the other way counts as inactive or inconclusive. Potency is the fitted concentration of half-maximal effect.

SMILES | Rab9 prom act | SMN2 splice up | ELG1 DNA repair | FLuc counter | NPC1 promoter act | ELG1 genotoxic | ELG1 FLuc counter | ELG1 Luc conf | ELG1-Luc MMS | ELG1 5FU viab | ELG1 MMS cell | Cell viab unstim | FLuc biochem
CCC(C)NC(=O)c1oc2ccc(S(=O)(=O)N3CCC4(CC3)OCCO4)cc2c1C (centres undefined) | -1% | . | -25% | 0% | 1% | -18% | -9% | 16µM* | ? | 4% | -4% | -20% | -2%
CCc1ccc(NC(=O)CNC(=O)c2nn(-c3ccc(OC)cc3)c(=O)c3ccccc23)cc1 | -11% | . | -14% | 3% | -4% | -12% | 1% | 14µM* | 16% | ? | -3% | ? | -9%
CCc1ccc(OCC(=O)Nc2ccc(-c3nc4ccccc4o3)c(O)c2)cc1 | 3.5µM* | ? | ? | 10% | 2µM* | ? | 15% | . | . | . | . | -2% | 1%
COc1ccc(-c2cc(C(=O)N(C)Cc3nc4ccccc4c(=O)[nH]3)c3ccccc3n2)cc1OC | . | . | 2.3µM* | . | . | -4% | . | 2.5µM* | 7.1µM* | ? | 8.9µM* | ? | .
COc1ccc([C@H]2Cc3cc(O)cc(O)c3C(=O)O2)cc1O | . | . | ? | . | . | 5.2µM* | . | . | . | . | . | 9% | .
O=NN(CCc1ccncc1)c1ccc(OCc2ccccc2)cc1 | -24% | -50% | 0.82µM* | -4% | -31% | 3% | 6% | ? | 2.8µM* | -2% | 3.5µM* | -10% | -7%
COc1ccc(-c2nnc3ccc(SCC(=O)Nc4nc5ccccc5s4)nn23)cc1OC | -4% | -1% | 0.52µM* | -15% | -1% | -2% | 29% | 0.63µM* | 9% | ? | -5% | ? | ?
CCOC(=O)c1ccc(NC(=S)NCCC2=CCCCC2)cc1 | 4% | -85% | -25% | 7% | -1% | -3% | . | . | . | . | . | . | .
CCN(CC(=O)Nc1ccc(NC(C)=O)cc1)C(=O)c1ccc2c(c1)OCCO2 | -3% | . | 9% | -6% | 0% | -2% | . | . | . | . | . | . | .
CCOC(=O)c1nc(Nc2ccc(C(C)=O)cc2)c2ccccc2n1 | 0% | -3% | 1.6µM* | -19% | 0% | -9% | . | 2.8µM* | ? | ? | 7% | -12% | .
O=C(N/N=C/c1cccc([N+](=O)[O-])c1)c1cccc2cc[nH]c12 | 1% | 17% | -7% | 7% | 0% | 7% | . | . | . | . | . | . | .
COc1ccc(-c2cn[nH]c2-c2ccc(O)cc2O)cc1OC | 0% | . | -12% | 1% | -1% | -1% | . | . | . | . | . | . | .
COC(=O)c1ccc2c(=O)n(CCCCCC(=O)N3CCN(c4ccccc4)CC3)c(=O)[nH]c2c1 | -2% | -27% | 7.3µM* | -12% | -2% | -32% | 22µM* | 8.9µM* | 7.9µM* | ? | 10µM* | 20µM* | -2%
COc1ccc(OC)c(CNC(=O)Nc2cn(CC(C)C)c(=O)c3ccccc23)c1 | . | . | . | -8% | . | . | . | . | . | . | . | . | .
Cc1ccc(S(=O)(=O)N2CCCCC2)cc1NC(=O)CNc1ccc(C(F)(F)F)cc1 | -3% | . | 3.7µM* | -17% | -3% | 16% | . | ? | 31µM* | -3% | 28µM* | ? | .
CC(=O)c1cccc(NC(=O)c2c(-c3ccccc3)c(-c3ccccc3)nn(C)c2=O)c1 | . | -9% | . | -4% | . | . | . | . | . | . | . | . | .
CCn1c(N2CCN(CC(=O)c3c[nH]c4ccccc34)CC2)nc2c1c(=O)[nH]c(=O)n2C | 1% | -10% | 0% | -14% | 0% | -9% | 17% | ? | -4% | ? | -1% | -9% | 1%
COc1cccc(NC(=O)C2CCCN(S(=O)(=O)c3ccc4[nH]c(=O)ccc4c3)C2)c1 (centres undefined) | . | . | . | 1% | . | . | . | . | . | . | . | . | .
COc1cc(-c2cc(C(=O)Nc3cc(S(=O)(=O)N4CCOCC4)ccc3C)c3ccccc3n2)cc(OC)c1OC | -3% | . | 3.7µM* | 1% | -3% | -9% | . | 5µM* | ? | ? | -4% | ? | .
N#Cc1cc2cc3c(cc2nc1SCC(=O)N1CCOCC1)OCCO3 | ? | . | ? | -7% | ? | ? | -13% | . | . | . | . | ? | ?
COc1ccc(-c2nc3ccc(C(=O)NCC(OC)OC)cc3nc2-c2ccc(OC)c(OC)c2)cc1OC | 4% | . | 1µM* | 0% | -3% | 1% | . | 0.71µM* | 8% | ? | ? | 2% | .
CCc1ccccc1NC(=O)Cn1cc(C(=O)c2ccc(Cl)cc2)c(=O)c2ccc(C)nc21 | . | . | . | -4% | . | . | . | . | . | . | . | . | .
COc1ccc(-c2csc(NC(=O)c3ccc(OCC(=O)N4CCOCC4)c(OC)c3)n2)cc1OC | -12% | -71% | 4.6µM* | ? | 0% | -10% | . | 4µM* | 14µM* | ? | 25µM* | 16µM* | .
COc1cc(NC(=O)c2cc(OC)c(OC)c(OC)c2)ccc1NC(=O)c1cccs1 | -5% | . | ? | 0% | -12% | -12% | . | . | . | . | . | . | .
